From PubChem BioAssay (NCI)
The panel holds about 79,000 compounds, 15% with a hit somewhere; the sample as a whole holds those more often. Calls of active or inactive are those of the source. No stated cut-off is given here; in the data, active means growth inhibition above about 70%; inactive means the rest.

Tests used:
[1] = NCI Yeast Anticancer Drug Screen. Data for the wt1 strain (AID 149);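 further: 0% = growth of vehicle-treated wt1 cultures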; details: S. cerevisiae wt1 strain (SPY 50644) growth inhibition, stronger effect = higher value
How it was run: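 Vehicle-normalised growth inhibition; strain wt1; compound exposure.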

[2] = NCI Yeast Anticancer Drug Screen. Data for the rad50EPP+ strain (AID 151);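 further: 0% = growth of vehicle-treated control cultures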; details: S. cerevisiae rad50 mutant strain, stronger effect = higher value
How it was run: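 Yeast strain carrying rad50 alteration (rad50EPP+) exposed to compounds; growth inhibition measured relative to vehicle-treated controls.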

[3] = NCI Yeast Anticancer Drug Screen. Data for the rad50 strain (AID 155);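 further: 0% = growth of vehicle-only cultures of the same strain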; details: S. cerevisiae rad50 strain growth inhibition, stronger effect = higher value
How it was run: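 A DNA repair-deficient yeast mutant serves as the test organism; compound-induced growth inhibition is calculated against vehicle-treated cells.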

[4] = NCI Yeast Anticancer Drug Screen. Data for the mec2-1 strain (AID 157); details: S. cerevisiae mec2-1 strain, stronger effect = higher value
How it was run: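 mec2-1 yeast strain, carrying an alteration in DNA damage repair or cell cycle control, was exposed to compounds; growth inhibition was measured relative to vehicle-treated controls.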

[5] = NCI Yeast Anticancer Drug Screen. Data for the rad14 strain (AID 159);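 further: 0% = growth of vehicle-treated control cultures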; details: S. cerevisiae rad14 strain growth inhibition, stronger effect = higher value
How it was run: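 Vehicle-treated cultures served as the baseline for growth inhibition of a DNA repair-mutant yeast strain exposed to each compound.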

[6] = NCI Yeast Anticancer Drug Screen. Data for the sgs1 mgt1 strain (AID 161);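 further: 0% = growth of cultures given vehicle only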; details: S. cerevisiae sgs1 mgt1 strain, stronger effect = higher value
How it was run: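 Growth of a repair-deficient yeast mutant was monitored after compound treatment and expressed as inhibition relative to vehicle-treated cultures.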

[7] = NCI Yeast Anticancer Drug Screen. Data for the CLN2oe strain (AID 163);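 further: 0% = growth of vehicle-only control cultures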; details: S. cerevisiae CLN2oe strain, stronger effect = higher value
How it was run: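 Yeast cells carrying a defined cell-cycle control alteration were exposed to test compounds. Growth inhibition was scored against vehicle-treated control cultures.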

[8] = NCI Yeast Anticancer Drug Screen. Data for the cln2 rad14 strain (AID 165);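 further: 0% = growth equal to vehicle treated cultures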; details: S. cerevisiae cln2 rad14 strain, stronger effect = higher value
How it was run: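 Yeast carrying cln2 and rad14 alterations (cell cycle control and DNA damage repair) were exposed to compounds. Growth inhibition was measured against vehicle-treated controls.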

[9] = NCI Yeast Anticancer Drug Screen. Data for the bub3 strain (AID 167); details: S. cerevisiae bub3 mutant strain, stronger effect = higher value
How it was run: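 Inhibition values come from growth of compound-treated mutant yeast normalised to vehicle-treated controls.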

[10] = NCI Yeast Anticancer Drug Screen. Data for the wt2 strain (AID 169);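 further: 0% = growth of vehicle-treated yeast cultures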; details: S. cerevisiae wt2 strain growth inhibition, stronger effect = higher value
How it was run: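 Yeast cells were exposed to test compounds, and growth inhibition was measured relative to vehicle-treated controls.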

[11] = NCI Yeast Anticancer Drug Screen. Data for the mlh1 strain (AID 171);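 further: 0% = growth of vehicle-treated control cultures of the same strain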; details: S. cerevisiae mlh1 strain growth inhibition, stronger effect = higher value
How it was run: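 Yeast carrying a defined genetic alteration in DNA damage repair or cell cycle control were exposed to test compounds. Growth inhibition was measured relative to vehicle-treated controls.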

[12] = NCI Yeast Anticancer Drug Screen. Data for the sgs1 strain (AID 173);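 further: 0% = growth of vehicle-only control cultures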; details: S. cerevisiae sgs1 mutant, stronger effect = higher value
How it was run: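 Yeast mutant strains carrying defined defects in DNA damage repair or cell cycle control were exposed to test compounds. Growth inhibition was scored against vehicle-treated controls.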

[13] = NCI Yeast Anticancer Drug Screen. Data for the mlh1 rad18 strain (AID 175); details: S. cerevisiae mlh1 rad18 strain growth inhibition, stronger effect = higher value
How it was run: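 Growth inhibition of the yeast strain was measured after compound exposure and expressed relative to vehicle-treated controls. The strain carries defined defects in DNA damage repair.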

[14] = NCI Yeast Anticancer Drug Screen. Data for the rad18 strain (AID 177); details: S. cerevisiae rad18 mutant growth inhibition, stronger effect = higher value
How it was run: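 Yeast carrying a defined DNA damage repair alteration were exposed to compounds. Growth inhibition was expressed relative to vehicle-treated controls.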

[15] = at 5.0 µM (retest, dose inferred, filed as 0.5)
[16] = at 50.0 µM (retest, dose inferred, filed as 5.0)

Measured: growth inhibition

CC1=Cc2ccc(C)cc2C(=O)C1=O
inactive: [1]; at 1.2 µM -10% | [1]; at 3.7 µM 8% | [1]; at 11.0 µM 41% | [2]; at 1.2 µM 34% | [2]; at 3.7 µM 54% | [3]; at 1.2 µM 3% | [3]; at 3.7 µM 6% | [3]; [15] 31% | [3]; at 11.0 µM 53% | [4]; at 1.2 µM 2% | [4]; at 3.7 µM 21% | [4]; [15] -7% | [4]; at 11.0 µM 42% | [5]; at 1.2 µM 18% | [5]; at 3.7 µM 31% | [6]; [15] 43% | [7]; at 1.2 µM 2% | [7]; at 3.7 µM 2% | [7]; at 11.0 µM 9% | [7]; at 33.0 µM 18% | [8]; [15] 0% | [9]; at 1.2 µM 0% | [9]; at 3.7 µM -3% | [9]; [15] 36% | [9]; at 11.0 µM 2% | [9]; at 33.0 µM 44% | [10]; at 1.2 µM -7% | [10]; at 3.7 µM -6% | [10]; at 11.0 µM 4% | [10]; at 33.0 µM -1% | [11]; at 1.2 µM 12% | [11]; at 3.7 µM 11% | [12]; at 1.2 µM -1% | [12]; at 3.7 µM 8% | [12]; at 11.0 µM 65% | [13]; [15] 66% | [14]; at 1.2 µM 25% | [14]; at 3.7 µM 28% | [14]; at 11.0 µM 66%
active: [1]; at 33.0 µM 99% | [1]; at 100.0 µM 99% | [2]; at 11.0 µM 71% | [2]; at 33.0 µM 95% | [2]; at 100.0 µM 99% | [3]; at 33.0 µM 99% | [3]; [16] 99% | [3]; at 50.0 µM 99.1% | [3]; at 100.0 µM 98% | [4]; at 33.0 µM 100% | [4]; [16] 99% | [4]; at 50.0 µM 99.4% | [4]; at 100.0 µM 99% | [5]; at 11.0 µM 79% | [5]; at 33.0 µM 99% | [5]; at 100.0 µM 99% | [6]; [16] 99% | [6]; at 50.0 µM 99.3% | [7]; at 100.0 µM 94% | [8]; [16] 99% | [8]; at 50.0 µM 98.2% | [9]; [16] 99% | [9]; at 50.0 µM 99.3% | [9]; at 100.0 µM 99% | [10]; at 100.0 µM 98% | [11]; at 11.0 µM 71% | [11]; at 33.0 µM 99% | [11]; at 100.0 µM 99% | [12]; at 33.0 µM 99% | [12]; at 100.0 µM 99% | [13]; [16] 99% | [13]; at 50.0 µM 99.2% | [14]; at 33.0 µM 99% | [14]; at 100.0 µM 98%

COC(=O)C1(N2CCOCC2)CCC([C@@H](c2ccccc2)C(C)[N+](=O)[O-])C1 (stereo partly specified)
inactive: [1]; at 1.2 µM -3% | [1]; at 3.7 µM -2% | [1]; at 11.0 µM -2% | [1]; at 33.0 µM -3% | [1]; at 100.0 µM 4% | [2]; at 1.2 µM 2% | [2]; at 3.7 µM 3% | [2]; at 11.0 µM 15% | [2]; at 33.0 µM 54% | [3]; at 1.2 µM 0% | [3]; at 3.7 µM 2% | [3]; [15] 11% | [3]; at 11.0 µM 17% | [3]; at 33.0 µM 43% | [3]; [16] -3% | [3]; at 50.0 µM 57.2% | [4]; at 1.2 µM -3% | [4]; at 3.7 µM 1% | [4]; [15] 0% | [4]; at 11.0 µM 4% | [4]; at 33.0 µM 4% | [4]; [16] 2% | [4]; at 50.0 µM 26.4% | [4]; at 100.0 µM 34% | [5]; at 1.2 µM 1% | [5]; at 3.7 µM 1% | [5]; at 11.0 µM 6% | [5]; at 33.0 µM 9% | [5]; at 100.0 µM 39% | [6]; [15] 0% | [6]; [16] -2% | [6]; at 50.0 µM 20.6% | [7]; at 1.2 µM -9% | [7]; at 3.7 µM -4% | [7]; at 11.0 µM -10% | [7]; at 33.0 µM -3% | [7]; at 100.0 µM 9% | [8]; [15] -1% | [8]; [16] -2% | [8]; at 50.0 µM 8.15% | [9]; at 1.2 µM -1% | [9]; at 3.7 µM -12% | [9]; [15] 1% | [9]; at 11.0 µM -8% | [9]; at 33.0 µM -13% | [9]; [16] -29% | [9]; at 50.0 µM -2.55% | [9]; at 100.0 µM 24% | [10]; at 1.2 µM -2% | [10]; at 3.7 µM -3% | [10]; at 11.0 µM -4% | [10]; at 33.0 µM -4% | [10]; at 100.0 µM 11% | [11]; at 1.2 µM -3% | [11]; at 3.7 µM -2% | [11]; at 11.0 µM 1% | [11]; at 33.0 µM 3% | [11]; at 100.0 µM 25% | [13]; [15] 3% | [13]; [16] 3% | [13]; at 50.0 µM 27.5% | [14]; at 1.2 µM 1% | [14]; at 3.7 µM 2% | [14]; at 11.0 µM 6% | [14]; at 33.0 µM 14%
active: [2]; at 100.0 µM 86% | [3]; at 100.0 µM 94% | [14]; at 100.0 µM 82%
